In all, about 5,500 compounds went through this assay and about 2,000 (36%) were called active. Not shown: some 18% with an inconclusive outcome. No stated cut-off is given here; in the data, active means normalized growth mostly below about 0.91 (no sharp cut-off); inconclusive means no clear call, values can overlap the other calls; inactive means mostly above about 0.92. The list shows a part of the results.
Assay: chemical genetic growth profiling, strain panel (AID 1159580);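 further: tested at 20 µM; growth read once vehicle control cultures reached saturation at 30 °C; 1 = growth at the plate median or of vehicle wells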
Settings: growth OD

Measured: normalized growth

CC1(C)C2CC(=O)[C@]3(C)C(CC[C@@]4(C)[C@H](c5ccoc5)OC(=O)[C@H]5O[C@]543)[C@@]2(C)C=C[C@@H]1O (some centres not stated)
inactive: S. cerevisiae deletion strains, locus YBR021W, strain FUR4, stronger effect = lower value 0.944 | S. cerevisiae deletion strains, locus YBR229C, strain ROT2, stronger effect = lower value 1.02 | S. cerevisiae deletion strains, locus YCL029C, strain bik1, stronger effect = lower value 1 | S. cerevisiae deletion strains, locus YDL035C, strain GPR1, stronger effect = lower value 1.02 | S. cerevisiae deletion strains, locus YDL074C, strain BRE1, stronger effect = lower value 1.01 | S. cerevisiae deletion strains, locus YDL101C, strain DUN1, stronger effect = lower value 0.994 | S. cerevisiae deletion strains, locus YDL134C, strain PPH21, stronger effect = lower value 0.982 | S. cerevisiae deletion strains, locus YDL185W, strain tfp1, stronger effect = lower value 1.01 | S. cerevisiae deletion strains, locus YDL192W, strain arf1, stronger effect = lower value 1.01 | S. cerevisiae deletion strains, locus YDR101C, strain arx1, stronger effect = lower value 0.993 | S. cerevisiae deletion strains, locus YDR150W, strain NUM1, stronger effect = lower value 1.01 | S. cerevisiae deletion strains, locus YDR162C, strain NBP2, stronger effect = lower value 1.01 | S. cerevisiae deletion strains, locus YDR318W, strain mcm21, stronger effect = lower value 0.99 | S. cerevisiae deletion strains, locus YDR388W, stronger effect = lower value 1.01 | S. cerevisiae deletion strains, locus YDR502C, strain sam2, stronger effect = lower value 0.967 | S. cerevisiae deletion strains, locus YEL061C, strain CIN8, stronger effect = lower value 1.01 | S. cerevisiae deletion strains, locus YER110C, stronger effect = lower value 0.986 | S. cerevisiae deletion strains, locus YER155C, strain BEM2, stronger effect = lower value 1.01 | S. cerevisiae deletion strains, locus YER167W, strain BCK2, stronger effect = lower value 1.02 | S. cerevisiae deletion strains, locus YGL078C, strain dbp3, stronger effect = lower value 0.981 | S. cerevisiae deletion strains, locus YGL086W, strain mad1, stronger effect = lower value 0.989 | S. cerevisiae deletion strains, locus YGL248W, strain PDE1, stronger effect = lower value 0.998 | S. cerevisiae deletion strains, locus YGR135W, strain pre9, stronger effect = lower value 0.931 | S. cerevisiae deletion strains, locus YGR252W, strain gcn5, stronger effect = lower value 0.844 | S. cerevisiae deletion strains, locus YHR030C, strain SLT2, stronger effect = lower value 1.02 | S. cerevisiae deletion strains, locus YHR079C, strain IRE1 (second series), stronger effect = lower value 0.99 | S. cerevisiae deletion strains, locus YHR094C, strain hxt1, stronger effect = lower value 0.999 | S. cerevisiae deletion strains, locus YHR129C, strain ARP1, stronger effect = lower value 1.01 | S. cerevisiae deletion strains, locus YHR200W, strain rpn10, stronger effect = lower value 0.975 | S. cerevisiae deletion strains, locus YIL066C, strain RNR3, stronger effect = lower value 1.04 | S. cerevisiae deletion strains, locus YIL073C, strain SPO22, stronger effect = lower value 1.02 | S. cerevisiae deletion strains, locus YIL125W, strain kgd1, stronger effect = lower value 0.995 | S. cerevisiae deletion strains, locus YIR030C, strain dcg1, stronger effect = lower value 0.996 | S. cerevisiae deletion strains, locus YJL095W, strain BCK1, stronger effect = lower value 1 | S. cerevisiae deletion strains, locus YJL134W, strain LCB3, stronger effect = lower value 1.01 | S. cerevisiae deletion strains, locus YJL168C, strain set2, stronger effect = lower value 0.993 | S. cerevisiae deletion strains, locus YJL187C, strain SWE1 (second series), stronger effect = lower value 0.981 | S. cerevisiae deletion strains, locus YJR043C, strain POL32, stronger effect = lower value 1.03 | S. cerevisiae deletion strains, locus YKL009W, strain mrt4, stronger effect = lower value 0.988 | S. cerevisiae deletion strains, locus YKL068W, stronger effect = lower value 1.01 | S. cerevisiae deletion strains, locus YKL085W, strain MDH1 (second series), stronger effect = lower value 1.01 | S. cerevisiae deletion strains, locus YKL085W, strain MDH1, stronger effect = lower value 1.01 | S. cerevisiae deletion strains, locus YKR001C, strain vps1, stronger effect = lower value 1 | S. cerevisiae deletion strains, locus YLR039C, strain RIC1, stronger effect = lower value 1.18 | S. cerevisiae deletion strains, locus YLR058C, strain SHM2, stronger effect = lower value 0.996 | S. cerevisiae deletion strains, locus YLR102C, strain apc9, stronger effect = lower value 1 | S. cerevisiae deletion strains, locus YLR262C, strain YPT6, stronger effect = lower value 1.16 | S. cerevisiae deletion strains, locus YLR268W, strain sec22, stronger effect = lower value 1 | S. cerevisiae deletion strains, locus YLR330W, strain CHS5, stronger effect = lower value 1 | S. cerevisiae deletion strains, locus YLR371W, strain rom2, stronger effect = lower value 1.01 | S. cerevisiae deletion strains, locus YLR418C, strain cdc73, stronger effect = lower value 0.936 | S. cerevisiae deletion strains, locus YML016C, strain PPZ1, stronger effect = lower value 1.03 | S. cerevisiae deletion strains, locus YML032C, strain rad52, stronger effect = lower value 0.998 | S. cerevisiae deletion strains, locus YML124C, strain tub3, stronger effect = lower value 0.995 | S. cerevisiae deletion strains, locus YMR078C, strain ctf18, stronger effect = lower value 0.998 | S. cerevisiae deletion strains, locus YMR223W, strain ubp8, stronger effect = lower value 0.97 | S. cerevisiae deletion strains, locus YMR263W, strain SAP30, stronger effect = lower value 0.986 | S. cerevisiae deletion strains, locus YMR307W, strain GAS1, stronger effect = lower value 1.1 | S. cerevisiae deletion strains, locus YNL067W, strain RPL9B, stronger effect = lower value 0.97 | S. cerevisiae deletion strains, locus YNL128W, strain TEP1, stronger effect = lower value 1.02 | S. cerevisiae deletion strains, locus YNL233W, strain BNI4, stronger effect = lower value 0.975 | S. cerevisiae deletion strains, locus YNL250W, strain rad50, stronger effect = lower value 0.986 | S. cerevisiae deletion strains, locus YNL271C, strain bni1, stronger effect = lower value 1 | S. cerevisiae deletion strains, locus YNL298W, strain CLA4, stronger effect = lower value 1.01 | S. cerevisiae deletion strains, locus YNL307C, strain MCK1, stronger effect = lower value 1 | S. cerevisiae deletion strains, locus YNL322C, strain KRE1, stronger effect = lower value 1.01 | S. cerevisiae deletion strains, locus YNR052C, strain pop2, stronger effect = lower value 0.967 | S. cerevisiae deletion strains, locus YOL012C, strain htz1 1.21 | S. cerevisiae deletion strains, locus YOL147C, strain pex11, stronger effect = lower value 0.993 | S. cerevisiae deletion strains, locus YOR061W, strain CKA2, stronger effect = lower value 1.02 | S. cerevisiae deletion strains, locus YOR069W, strain VPS5, stronger effect = lower value 1 | S. cerevisiae deletion strains, locus YOR136W, strain idh2, stronger effect = lower value 0.985 | S. cerevisiae deletion strains, locus YOR144C, strain elg1, stronger effect = lower value 1 | S. cerevisiae deletion strains, locus YOR184W, strain ser1, stronger effect = lower value 0.993 | S. cerevisiae deletion strains, locus YOR316C, strain cot1, stronger effect = lower value 1.01 | S. cerevisiae deletion strains, locus YPL241C, strain CIN2, stronger effect = lower value 1.01 | S. cerevisiae deletion strains, locus YPR119W, strain clb2, stronger effect = lower value 0.997 | S. cerevisiae deletion strains, locus YPR141C, strain kar3, stronger effect = lower value 1.01 | S. cerevisiae deletion strains, locus YPR163C, strain tif3, stronger effect = lower value 0.987 | S. cerevisiae deletion strains, locus YPR167C, strain met16, stronger effect = lower value 0.985 | S. cerevisiae deletion strains, strain wtn01, stronger effect = lower value 0.998 | S. cerevisiae strains, strain wild type, stronger effect = lower value 1.01

From PubChem BioAssay AID1159580 (chemical genetic matrix, 2015)
